Measurements: the antibiotic and cytotoxicity screens of Wong et al. (2023)
About 1,500 (3.8%) of roughly 39,000 compounds were called active. Only a selection was taken, and actives are over-represented in it overall.

System: HSkMC (human skeletal muscle cells)
Experiment: cytotoxicity call (relative viability < 0.9)
Conditions: 10 µM

| SMILES | cytotoxicity call |
| --- | --- |
| COc1ccccc1-c1cccc(-c2nc(C(=O)NCc3ccncc3)cc3c2[C@@H](CCO)N([S@](=O)C(C)(C)C)C3)c1 | inactive |
| C[C@@H]1CN([C@@H](C)CO)C(=O)c2cc(NS(C)(=O)=O)ccc2O[C@@H]1CN(C)Cc1ccc(C(F)(F)F)cc1 | inactive |
| C[C@H](CO)N1C[C@H](C)[C@@H](CN(C)S(=O)(=O)c2cn(C)cn2)Oc2ccc(NC(=O)NC3CCCCC3)cc2C1=O | inactive |
| Cc1ncc([N+](=O)[O-])n1C[C@@H](O)CCl | inactive |
| C[C@@H]1CCCCO[C@H](CN(C)C(=O)Cc2ccccc2)[C@H](C)CN([C@@H](C)CO)C(=O)c2cc(NC(=O)Cc3ccccc3)ccc2O1 | inactive |
| COc1ccc(S(=O)(=O)N(C)C[C@H]2OCCCC[C@H](C)Oc3ccc(NC(=O)c4ccccc4)cc3C(=O)N([C@@H](C)CO)C[C@H]2C)cc1 | inactive |
| C[C@H](O)C#Cc1ccc2c(c1)O[C@H](CN(C)C(=O)Nc1ccccc1)[C@@H](C)CN([C@@H](C)CO)S2(=O)=O | inactive |
| C[C@H]1CN([C@@H](C)CO)C(=O)c2cc(NC(=O)Nc3ccccc3)ccc2O[C@H]1CN(C)Cc1ccc(Cl)c(Cl)c1 | active |
| C[C@@H]1CN([C@H](C)CO)S(=O)(=O)c2ccc(/C=C/c3ccccc3)cc2O[C@H]1CN(C)C(=O)Nc1cc(F)ccc1F | active |
| Cc1noc(C)c1NC(=O)Nc1ccc2c(c1)CC(=O)N([C@@H](C)CO)C[C@H](C)[C@H](CN(C)S(=O)(=O)c1cccs1)O2 | inactive |
| CN(C)c1ncnc2c1ncn2[C@H]1O[C@@H](CO)[C@@H](N)[C@@H]1O | inactive |
| COc1ccc(S(=O)(=O)Nc2ccc3c(c2)C(=O)N([C@@H](C)CO)C[C@@H](C)[C@H](CN(C)C(=O)Nc2ccc(F)cc2)OCCCC[C@@H](C)O3)cc1 | inactive |
| CCC(=O)Nc1ccc2c(c1)C(=O)N(C)C[C@H](OC)[C@@H](C)CN(C(=O)CN1CCOCC1)[C@H](C)CO2 | inactive |
| COc1ccc2c3c([nH]c2c1)[C@H](CO)N(CC1CCCC1)C[C@]13CCN(CC1)C(=O)c1ccc(cc1)F | active |
| C[C@@H]1CCCCO[C@H](CN(C)CC2CC2)[C@H](C)CN([C@H](C)CO)C(=O)c2cc(NC(=O)C3CCCCC3)ccc2O1 | inactive |
| C[C@H](CO)N1C[C@H](C)[C@@H](CN(C)S(=O)(=O)c2cn(C)cn2)OCCCC[C@H](C)Oc2ccc(NC(=O)Nc3ccc(C(F)(F)F)cc3)cc2C1=O | active |
| C[C@H](CO)N1C[C@H](C)[C@@H](CN(C)S(=O)(=O)c2ccc(Cl)cc2)OCCCC[C@H](C)Oc2ccc(NC(=O)c3ccccc3)cc2C1=O | inactive |
| O=C(C[C@@H]1CC[C@H]2[C@@H](COC[C@H](O)CN2S(=O)(=O)c2ccccc2)O1)NCCN1CCCC1 | inactive |
| Cc1noc(C)c1S(=O)(=O)Nc1cccc2c1O[C@@H](CN(C)C(=O)Nc1ccc3c(c1)OCO3)[C@@H](C)CN([C@@H](C)CO)C2=O | inactive |
| CC1=C(C(=O)OCCN(Cc2ccccc2)c2ccccc2)[C@H](c2cccc([N+](=O)[O-])c2)C(P2(=O)OCC(C)(C)CO2)=C(C)N1 | inactive |
| C[C@H](CO)N1C[C@H](C)[C@@H](CN(C)S(C)(=O)=O)Oc2ccc(NC(=O)Nc3ccc(F)cc3)cc2C1=O | inactive |

| SMILES | cytotoxicity call |
| --- | --- |
| C[C@@H]1CN([C@@H](C)CO)C(=O)Cc2cc(NS(=O)(=O)c3ccc(Cl)cc3)ccc2O[C@@H]1CN(C)S(C)(=O)=O | inactive |
| NC[C@H]1CC[C@H](C(=O)O)CC1 | inactive |
| COC(=O)CCc1ccc(OC)cc1O | inactive |
| CC(C)NC(=O)N(C)C[C@H]1Oc2ccc(NC(=O)NC3CCCCC3)cc2C(=O)N([C@@H](C)CO)C[C@H]1C | inactive |
| C[C@H]1CN([C@@H](C)CO)C(=O)Cc2cc(NS(=O)(=O)c3ccc(F)cc3)ccc2O[C@H]1CN(C)Cc1ccc(Oc2ccccc2)cc1 | active |
| C[C@@H]1CCCCO[C@H](CN(C)Cc2ccc(C(=O)O)cc2)[C@@H](C)CN([C@H](C)CO)C(=O)c2cc(NC(=O)Nc3ccc4c(c3)OCO4)ccc2O1 | inactive |
| C[C@H]1CN([C@@H](C)CO)C(=O)Cc2cc(NC(=O)Nc3ccc(F)cc3)ccc2O[C@@H]1CN(C)C(=O)Nc1ccc(C(F)(F)F)cc1 | inactive |
| C[C@H](CO)N1C[C@H](C)[C@@H](CN(C)Cc2ccc(C(=O)Nc3ccccc3N)cc2)Oc2ccc(NC(=O)Nc3ccc(C(F)(F)F)cc3)cc2C1=O | inactive |
| C[C@H]1CN([C@@H](C)CO)C(=O)c2cccc(NS(=O)(=O)c3cccs3)c2O[C@@H]1CN(C)S(=O)(=O)c1cn(C)cn1 | inactive |
| Cc1cccc(NC(=O)Nc2ccc3c(c2)C(=O)N(C)[C@@H]2CC[C@H](CC(=O)NCc4ccccc4Cl)O[C@@H]2CO3)c1 | inactive |
| COc1ccc(NC(=O)N(C)C[C@@H]2Oc3ncc(C#CCN(C)C)cc3C(=O)N([C@H](C)CO)C[C@@H]2C)cc1 | inactive |
| C[C@H](CO)N1C[C@H](C)[C@@H](CN(C)Cc2ccc(-c3ccccc3)cc2)Oc2ccc(NS(=O)(=O)c3ccccc3)cc2C1=O | inactive |
| Cc1cc(C)n([C@@H](C)CN)n1 | inactive |
| C[C@@H]1CN([C@@H](C)CO)C(=O)Cc2cc(NS(=O)(=O)c3cccs3)ccc2O[C@H]1CN(C)Cc1ccc(Cl)c(Cl)c1 | inactive |
| COc1ccc(NC(=O)Nc2ccc3c(c2)C(=O)N([C@H](C)CO)C[C@@H](C)[C@@H](CN(C)Cc2ccc4c(c2)OCO4)OCCCC[C@@H](C)O3)cc1 | inactive |
| C[C@@H]1CN([C@H](C)CO)C(=O)c2cc(NS(=O)(=O)c3ccc(F)cc3)ccc2O[C@H]1CN(C)Cc1ccc(-c2ccccc2)cc1 | inactive |
| CC(C)NC(=O)N1Cc2cc(C(=O)NC3CCCCC3)nc(-c3cccc(-c4cccnc4)c3)c2[C@H]1CCO | active |
| CC(C)(C(=O)O)c1ccc([C@@H](O)CCCN2CCC(C(O)(c3ccccc3)c3ccccc3)CC2)cc1 | inactive |
| C[C@@H]1CN([C@H](C)CO)C(=O)c2cccc(NC(=O)c3nc4ccccc4s3)c2O[C@H]1CN(C)C(=O)Nc1cccc2ccccc12 | inactive |
| C[C@@H]1CCCCO[C@@H](CN(C)Cc2ccc(C(=O)O)cc2)[C@@H](C)CN([C@@H](C)CO)C(=O)c2cc(NC(=O)Nc3ccc(C(F)(F)F)cc3)ccc2O1 | inactive |
| C[C@@H]1CN([C@@H](C)CO)C(=O)c2cc(NC(=O)Nc3ccc4c(c3)OCO4)ccc2O[C@@H](C)CCCCO[C@H]1CN(C)Cc1ccc(C(F)(F)F)cc1 | inactive |

| SMILES | cytotoxicity call |
| --- | --- |
| COc1ccccc1C#Cc1ccc2c(c1)O[C@@H](CN(C)Cc1ccncc1)[C@H](C)CN([C@@H](C)CO)S2(=O)=O | active |
| O=C(C[C@H]1C[C@@H]2c3cc(NS(=O)(=O)c4ccc(F)cc4)ccc3O[C@@H]2[C@@H](CO)O1)N1CCOCC1 | inactive |
| COc1ccc2c3c([nH]c2c1)[C@H](CO)N(C[C@]13CN(Cc2cc(on2)-c2ccccc2)C1)C(=O)Nc1ccc(cc1)F | active |
| C[C@@H]1CN([C@H](C)CO)C(=O)c2c(c3ccccc3n2C)-c2ccccc2CO[C@@H]1CN(C)Cc1cccc(C(F)(F)F)c1 | inactive |
| C[C@@H]1CN([C@@H](C)CO)C(=O)c2cc(NC(=O)NC3CCCCC3)ccc2O[C@@H]1CN(C)Cc1ccc(-c2ccccc2)cc1 | active |
| CC(C)NC(=O)Nc1ccc2c(c1)CC(=O)N([C@@H](C)CO)C[C@H](C)[C@H](CN(C)Cc1ccc3c(c1)OCO3)O2 | inactive |
| CC(C)NC(=O)N(C)C[C@@H]1Oc2cc(C#Cc3ccc(F)cc3)ccc2S(=O)(=O)N([C@H](C)CO)C[C@@H]1C | inactive |
| Cc1cc(OCCCS(C)(=O)=O)cc(C)c1-c1cccc(COc2ccc3c(c2)OC[C@H]3CC(=O)O)c1 | active |
| CCOC(=O)Cn1cccc2oc(=O)nc1-2 | inactive |
| C=CCNC(=O)[C@H]1CCCN(S(C)(=O)=O)C1 | inactive |
| CC(C)(C)[S@@](=O)N1Cc2cc(C(=O)NCc3ccc4c(c3)OCO4)nc(CCNS(=O)(=O)c3ccccc3)c2[C@H]1CCO | inactive |
| C[C@@H]1CCCCO[C@@H](CN(C)C(=O)Nc2cccc3ccccc23)[C@@H](C)CN([C@H](C)CO)C(=O)c2cc(NS(=O)(=O)c3cn(C)cn3)ccc2O1 | inactive |
| C[C@@H]1CCCCO[C@H](CN(C)Cc2ccc3c(c2)OCO3)[C@@H](C)CN([C@H](C)CO)C(=O)c2cc(NC(=O)Nc3cccc4ccccc34)ccc2O1 | inactive |
| CC(C)N1CCOC[C@@]2(C1)CN(S(C)(=O)=O)CCO2 | inactive |
| COc1ccc(CCNC(=O)[C@@]2(Sc3ccc(C)cc3)CC(=O)N(C(C)C)[C@@H]2c2ccc(CO)cc2)cc1 | inactive |
| C[C@H]1CN([C@@H](C)CO)C(=O)c2cc(NS(=O)(=O)c3ccc(Cl)cc3)ccc2O[C@H]1CN(C)Cc1ccc(C(F)(F)F)cc1 | inactive |
| C[C@H]1CCCCO[C@H](CN(C)Cc2ccc(C(F)(F)F)cc2)[C@@H](C)CN([C@@H](C)CO)C(=O)c2cc(NC(=O)NC3CCCCC3)ccc2O1 | inactive |
| C[C@H](CO)N1C[C@H](C)[C@H](CN(C)C(=O)Cc2ccccc2)Oc2ncc(C#CC3(O)CCCC3)cc2C1=O | active |
| CO[C@@H]1CN(C)C(=O)c2cc(NS(=O)(=O)c3ccccc3)ccc2OC[C@@H](C)N(C(=O)NC(C)C)C[C@H]1C | inactive |
| C[C@@H]1CN([C@@H](C)CO)C(=O)Cc2cc(NC(=O)Nc3ccc(C(F)(F)F)cc3)ccc2O[C@@H]1CN(C)Cc1ccc(C(=O)O)cc1 | inactive |
| C=CC[C@@H](CC(=O)N[C@@H](CO)Cc1ccccc1)C(=O)NC[C@@H](OC(=O)[C@@H](CC=C)Cc1ccc(F)cc1)c1ccccc1 | inactive |
